An excerpt weighted towards active compounds, which were near 2.2% of everything screened.
TRPM1 prom inh – inhibitors of MITF-driven TRPM1 promoter in melanoma cells; SK-MEL-5 TRPM1 promoter luciferase, 24 h; inhibition, % at 12.5 µM; actives 0.83% (n = 330,000); AID 488899;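 active = mean inhibition across replicates of 60% or more, whatever share of single replicates reaches that level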
LGR2 inh – blocks bursicon-induced cAMP signaling via Drosophila LGR2; actives 0.35% (n = 380,000); inhibition, % at 9.99 µM; HEK293 LGR2, CRE-luciferase, bursicon-stimulated, 4 h;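 active = drop in luminescence signal, shown as inhibition above about 50% in the replicate tests, limit read from the data, passing the limit was not always enough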;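 note: agonist challenge used bursicon conditioned medium at about half maximal strength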
Shn3 3UTR inh – inhibitors of Schnurri-3 3'UTR reporter in osteoblasts; Clone20 osteoblast Shn3 3'UTR firefly luciferase, 24 h; inhibition, % at 12.5 µM; actives 0.52% (n = 360,000); AID 588674;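 active = mean inhibition of at least 75% with every replicate also reaching 75%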;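 note: 0% = median of neutral control wells and 100% = pilot-screen positive control compound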
EWS-Fli block – blocks EWS/Fli oncoprotein-driven transcription. A673 NR0B1-luciferase reporter, viability-normalised. inhibition, % at 12.6 µM. actives 0.67% (n = 350,000);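 active = mean inhibition of at least 50% after viability correction, with every replicate also passing that limit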;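 note: firefly luciferase signal divided by Alamar Blue viability fluorescence both relative to DMSO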
EBV LMP1 NFkB – reduces LMP1-driven NF-kappaB luciferase signal | LMP1-induced NF-kappaB luciferase reporter cells, luminescence | inhibition, % at 12.5 µM | actives 0.69% (n = 350,000) | AID 504558; in the data active = inhibition above about 41%;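 note: 0% = neutral control wells and 100% = reference inhibitor control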
PAX8 reporter – PAX8 transcriptional activity inhibition. AID 652154. inhibition, % at 12.6 µM. RMG-I TPO-luciferase reporter, SteadyGlo, 24 h. actives 1.2% (n = 360,000);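 active = mean replicate inhibition at least 60% with every replicate also reaching 60%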;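 note: luciferase light reporting Pax8 driven TPO promoter activity; plate controls were median of neutral control wells for no effect and mitoxantrone controls for full effect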
* hit, by the source's call; ? = inconclusive; / = no result given.

SMILES	TRPM1 prom inh	LGR2 inh	Shn3 3UTR inh	EWS-Fli block	EBV LMP1 NFkB	PAX8 reporter
CN(C)C(=O)C[C@H]1C=C[C@H](NC(=O)C2CC2)[C@@H](CO)O1	/	-1	/	4	/	/
Cc1cc(Nc2ccc3c(c2)OCCO3)c2ccccc2n1	2	6	3	-8	3	88*
Cc1nnc(NC(=O)c2c(F)cccc2F)s1	-11	0	-14	1	53*	-22
C[n+]1c(-c2ccccc2)cc2c(=Cc3ccc([N+](=O)[O-])cc3)c3ccccc3n21	49	-2	53	5	-5	74*
COc1cccc(OC)c1C1=CC(=O)C[C@H](c2ccc3c(c2)OCO3)C1	2	0	0	3	-5	5
O=[N+]([O-])c1ccc(N/N=C/c2sc(N3CCOCC3)nc2-c2ccccc2)c(S(=O)(=O)Nc2ccc(Cl)cc2)c1	72*	5	91*	38	55*	102*
COc1ccc2oc(C(=O)N3CCc4ccccc43)c(C)c2c1	-26	59*	23	/	37	-72
Cc1ccn2c(c1)nc(=S)n2C(=O)c1ccccc1	41	/	16	71*	49*	-6
COc1ccc(NC(=O)N(C)C[C@H]2Oc3ccc(NS(=O)(=O)c4c(C)noc4C)cc3C(=O)N([C@@H](C)CO)C[C@@H]2C)cc1	/	-14	/	4	/	/
CCCOCc1ccc(O)c2ncccc12	69*	11	57	30	-1	31
CCOC(=O)/C=c1\s/c(=C\c2ccc3cc(OC)ccc3c2)c(=O)n1CC(=O)NCC1CCCO1 (configuration not stated)	68*	-15	3	/	13	/
COc1ccc(NC(=O)Nc2ccc3c(c2)CC(=O)N([C@H](C)CO)C[C@H](C)[C@@H](CN(C)Cc2ccc(C(=O)Nc4ccccc4N)cc2)O3)cc1	/	-14	/	-3	/	-20
O=C(NCC1CC1)[C@@H]1N[C@@H]2c3ccc(C4=CCCCC4)c(=O)n3C[C@@H]2[C@H]1CO	/	3	/	-5	/	/
CN=CC1=C(O)c2ccccc2C1=O	-1	/	3	/	0	/
Cc1noc(C)c1NC(=O)N(C)C[C@@H]1Oc2ncc(C3=CCCCC3)cc2C(=O)N([C@@H](C)CO)C[C@@H]1C	/	-3	/	-5	/	-13
CCOC(=O)CC/C(C)=N\N=C1\SC(CC(=O)O)C(=O)N1c1ccccc1 (configuration not stated)	5	-9	50	-1	44*	-7
O=C(C[C@@H]1C=C[C@H](NC(=O)Nc2ccccc2F)[C@H](CO)O1)NCc1ccccc1	/	6	/	0	/	/
C[C@H]1CN([C@@H](C)CO)C(=O)c2cc(NC(=O)Cn3cnnn3)ccc2O[C@@H]1CN(C)C(=O)Nc1ccc(F)cc1	/	-1	/	2	/	0
Cc1cccc(C)c1N1C(=O)CCC(C)(C)C1=O	-4	3	-14	-2	50*	-5
CC(=O)C1=C(O)C(=O)N(CCc2ccccc2)C1c1ccccc1[N+](=O)[O-] (configuration not stated)	3	-6	7	13	-3	122*
CN(C)CC#Cc1ccc([C@@H]2[C@H](CO)N3C(=O)CN(C(=O)c4cccc(F)c4)C[C@@H]23)cc1	/	-5	/	0	/	-22
COC(=O)CS(=O)(=O)c1nnc([C@H](Cc2ccccc2)NC(=O)OC(C)(C)C)o1	79*	/	96*	/	3	/
Fc1ccc(NC(=S)N2CCCN(c3ccc(C(F)(F)F)cn3)CC2)c(F)c1	42	23	89*	2	19	24
C[C@H](CO)N1C[C@H](C)[C@@H](CN(C)C(=O)Cc2ccccc2)Oc2cc(C#Cc3ccccc3F)ccc2S1(=O)=O	/	18	/	34	/	74*
CO[C@@H]1CN(C)C(=O)c2ccc(NC(=O)c3ccccc3)cc2OC[C@H](C)N(C(C)=O)C[C@@H]1C	/	10	/	-5	/	/
SMILES	TRPM1 prom inh	LGR2 inh	Shn3 3UTR inh	EWS-Fli block	EBV LMP1 NFkB	PAX8 reporter
C[C@@H]1CN([C@@H](C)CO)C(=O)c2cc(NC(=O)Nc3ccccc3)ccc2O[C@@H]1CN(C)C(=O)Nc1ccc2c(c1)OCO2	/	10	/	-8	/	/
Cc1cc(/C=N/Nc2ncnc(N)c2[N+](=O)[O-])c(C)n1-c1ccccc1	81*	79*	53	83*	78*	62*
O=c1[nH]c(=O)n(C2OC(CO)C(O)C(O)C2O)cc1F (configuration not stated)	/	/	/	6	/	/
Cc1ccc(OCC(O)Cn2c(=N)n(Cc3ccccc3)c3ccccc32)cc1 (configuration not stated)	39	/	81*	/	-3	/
CC12CCC(=O)N1C(C(=O)OCC(=O)Nc1cccc(S(=O)(=O)N3CCCCCC3)c1)CS2 (configuration not stated)	1	-4	-23	9	-4	84*
CC(C)c1cn(CC[C@@H]2CC[C@H](NC(=O)C3CCOCC3)[C@H](CO)O2)nn1	/	-10	/	/	/	-29
CNC[C@H]1Oc2ccc(N(C)C)cc2CC(=O)N([C@@H](C)CO)C[C@H]1C	/	/	/	-1	/	2
COCCNC(=O)c1cc2c(c(-c3cccc(-c4cccc(OC)c4)c3)n1)[C@H](CCO)N(S(=O)C(C)(C)C)C2 (some centres not stated)	/	13	-14	8	/	11
CC(=O)NC1=C(Nc2ccc(N(C)C)cc2)C(=O)c2ccccc2C1=O	12	-22	-6	-49	-7	-36
Brc1ccc(-c2nc(-c3ccccn3)no2)o1	40	75*	21	/	?	/
COc1ccc(OCC(=O)Nc2ccc3c(c2)nc(CCN2CCN(c4ccccn4)CC2)n3C)cc1	/	10	5	1	-21	17
CC1=NN(c2nc(N)nc(/C(C#N)=C/c3ccc([N+](=O)[O-])o3)n2)C(C)(C)C1	91*	-26	98*	70*	0	-9
C[C@H](CO)N1C[C@H](C)[C@@H](CN(C)CC2CCCCC2)Oc2ccc(NC(=O)Nc3cccc4ccccc34)cc2C1=O	/	-17	/	9	/	/
CCn1c(/C=C/Nc2ccccc2)[n+](CC)c2cc(Cl)c(Cl)cc21	?	16	88*	69*	-15	32
Nc1nc2c(ncn2C2C[C@H](O)[C@@H](CO)O2)c(=O)[nH]1 (some centres not stated)	-5	35	-16	8	0	-4
CC1=NN(c2nc(-c3ccc(C)cc3)cs2)C(=O)C1N=Nc1ccccc1O (configuration not stated)	69*	-7	92*	-11	-2	-14
CC(Oc1cccc(Cl)c1)C(=O)Nc1nc(-c2ccccn2)cs1 (configuration not stated)	64*	8	45	35	5	71*
O=c1cc(-c2ccccc2)oc2ccc(Br)cc12	-47	6	-64	-6	-9	-194
O=C1c2ccccc2-c2nc3ccccc3nc21	-31	/	-89	/	-3	/

Screens (PubChem BioAssay)
